Experimental findings from PubChem BioAssay (NCATS) are described below.

Records with an inconclusive call do not appear. Entries that show only a call come without a potency. The source made the active and inactive calls. Calls follow the shape of the full dose curve; tested in HEK293 reporter line.
Potency is read from the fitted curve at half-maximal effect.

The test in a line: qHTS for Inhibitors of the Functional Ribonucleoprotein Complex (vRNP) of Lassa (LASV) Arenavirus: LASV Primary Screen - GLuc reporter signal (AID 1347082). Also: nearly all actives have a fitted effect of over 60% in size. To be noted: LASV minigenome vRNP, Gaussia luciferase reporter; series mostly up to 57.5 µM. (In general: qHTS replaces the single test concentration by a dilution series.)
As for `CC(C)(S)[C@@H](N)C(=O)O`, the Potency result was “inactive”. For `Cc1ccc(-c2ccccc2C#N)cc1`, the Potency result was “inactive”. With `CN1CCN(N)CC1`, the Potency result was “inactive”. Take `OC[C@H]1O[C@@H](n2cnc3c2NC=NC[C@H]3O)C[C@@H]1O`: the Potency result is “inactive”. The result for `Nc1ccc(C(=O)OCC(O)CO)cc1` (configuration not stated) reads “inactive”. The result for `CC(=O)Nc1c(I)cc(I)c(C(=O)O)c1I` reads “inactive”; that for `Nc1ccc(S(=O)(=O)Nc2ccc(Cl)nn2)cc1`, “inactive”; that for `CCNC(=O)/C=C/c1cccc(Br)c1`, “inactive”.

Regarding `Nc1ccc(S(=O)(=O)NC(=O)c2ccccc2)cc1`, the Potency entry is “inactive”. Regarding `Cc1nc([N+](=O)[O-])cn1-c1ccc([N+](=O)[O-])cc1`, the Potency entry is “inactive”. Regarding `Cc1ccc(O)c2ncccc12`, the Potency entry was “inactive”. As to `O=C(Oc1ccccc1)c1ccccc1O`, the Potency result was “inactive”. The entry for `C[C@](N)(Cc1ccc(O)cc1)C(=O)O` is “inactive”; for `C[N+](C)(C)CCOC(N)=O` it is “inactive”; for `Cc1cc2c(cc1S(N)(=O)=O)S(=O)(=O)CCC2` it is “inactive”.

For the compound `COc1cccc2c1C(=O)c1c(O)c3c(c(O)c1C2=O)C[C@@](O)(C(C)=O)C[C@H]3O[C@H]1C[C@H](N)[C@H](O)[C@H](C)O1`, the Potency was 1.22 µM (active). The entry for `COc1cc(C(=O)NC2CCCNC2)cc(OC)c1OC` (configuration not stated) is “inactive”. `CN[C@@H]1[C@H](O)[C@H](NC)[C@H]2O[C@@]3(O)C(=O)C[C@@H](C)O[C@H]3O[C@@H]2[C@H]1O`: the Potency entry was “inactive”. The entry for `CCOC(=O)c1ccc(O)cc1` is “inactive”; for `O=C(N[C@H](CO)[C@H](O)c1ccc([N+](=O)[O-])cc1)C(Cl)Cl` it is “inactive”. As for `Cc1c[nH]c2ccccc12`, the Potency entry is “inactive”. The result for `CCN(CC)C(=O)c1ccc(O)c(OC)c1` reads “inactive”.
